Measured values from PubChem BioAssay (Tox21).
Inconclusive results are not listed. Active and inactive are the calls of the source. The call rests on the fitted dose curve; in most records, active means well fitted cell-killing curve with a large enough effect in the repeat runs; inconclusive means weak or mixed curves, or effect the other way; inactive means flat fitted curve, though single readings scatter.

Assay: cAMP Responsive Elements (CRE) small molecule antagonists, cell-based qHTS assay: qHTS cell viability counter screen (AID 2060913); further: nearly all actives have a fitted effect of over 40% in size
Conditions: CRE-bla HEK293T viability, CellTiter-Glo luminescence, 5 h; series mostly up to 92.4 µM; viability change, negative = cytotoxic: at the top concentration
In short: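 Steps: cells plated and held 18 hrs at 37 C/5% CO2; compounds and NKH477 (0.25 uM final) added; 3 hrs incubation; reporter substrate read; CellTiter-Glo added to measure cytotoxicity by luminescence.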
On the % scale 0 is the no-effect control and ±100 the full control effect; potency means the concentration at half of the fitted maximal effect.

Row | Structure (SMILES) | viability change, negative = cytotoxic | Potency
1 | CC1(COc2ccc(CC3SC(=O)NC3=O)cc2)CCCCC1 (stereo not drawn) | -12.3% [at 42.5 µM] (inactive) | 
2 | CC1=NS(=O)(=O)c2cc(Cl)ccc2N1 | 8.19% [at 42.5 µM] (inactive) | 
3 | N=C1N=C(N)c2ccccc21 | 9.57% (inactive) | 
4 | COc1ccc2nc(NC(=O)Nc3ccccc3)sc2c1 | -8.66% [at 42.5 µM] (inactive) | 
5 | c1ccc(SCCSc2ccccc2)cc1 | -1.84% (inactive) | 
6 | CCOC(=O)c1cc(=O)c2c(OCC(COc3cccc4oc(C(=O)OCC)cc(=O)c34)OC(=O)[C@@H](N)CCCCN)cccc2o1 | 3.08% [at 42.5 µM] (inactive) | 
7 | CCOC(=O)NCCC[Si](OCC)(OCC)OCC | -0.154% (inactive) | 
8 | CCCCC(CC)COC(=O)c1ccccc1C(=O)O (stereo not drawn) | 3.97% (inactive) | 
9 | CCCCCN(CCCOC)C(=O)C(CCC(=O)O)NC(=O)c1ccc(Cl)c(Cl)c1 (stereo not drawn) | 0.873% [at 42.5 µM] (inactive) | 
10 | O=c1[nH]c(=O)c2[nH]c(=O)[nH]c2[nH]1 | -5.49% [at 8.39 µM] (inactive) | 
11 | COc1ccc(CN(CCN(C)C)c2ccccn2)cc1 |  | inactive
12 | N#CCCCC(C#N)CCC#N (stereo not drawn) | -0.612% (inactive) | 
13 | O=C(Nc1ccc([N+](=O)[O-])cc1Cl)c1cc(Cl)ccc1O | -20.4% (inactive) | 
14 | C=CCCCCCCCC | 1.29% (inactive) | 
15 | OCC(O)c1ccccc1 (stereo not drawn) | -3.2% (inactive) | 
16 | SCCCCCCCCS | -0.71% (inactive) | 
17 | CC(=O)/C=C/C1C(C)=CCCC1(C)C (stereo not drawn) | -1.21% (inactive) | 
18 | COc1ccc(Nc2ccc(OC)cc2)cc1 | -13% (inactive) | 
19 | C[C@@H](C1=C(CCN(C)C)Cc2ccccc21)c1ccccn1 | 5.53% [at 42.5 µM] (inactive) | 
20 | NCc1cccc(C2CCN(C(=O)c3ccc(C#Cc4ccccc4F)o3)CC2)c1 |  | 68.6 µM (active)
21 | CC1(C)[C@H]2CC[C@](C)(C2)[C@H]1O | 2.63% (inactive) | 
22 | CCC(C)NC(N)=O (stereo not drawn) | 2.05% (inactive) | 
23 | Clc1nc2ccccc2s1 | -1.37% (inactive) | 
